# Active and inactive are the calls of the source. Unless noted, no rule for the calls is given here.
# Legend:
# [1] = A549 cell viability effects, profiling panel, calcein-AM fluorescence, 48 h, basal (AID 1162); conditions: higher = more signal; also: test concentration not given here
# [2] = adipocyte viability effects, profiling panel, cell-based, 3T3-L1 adipocytes, calcein-AM fluorescence, 48 h, basal (AID 1163); conditions: 3T3-L1 adipocytes viability, higher = more signal; also: test concentration not given here
# [3] = HepG2 cell viability effects, profiling panel, calcein-AM fluorescence, 48 h, basal (AID 1164); conditions: higher = more signal; also: test concentration not given here
# [4] = MM1S cell viability effects, profiling panel, calcein-AM fluorescence, 48 h, basal (AID 1165); conditions: higher = more signal;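 also: viability of MM1S multiple myeloma cells under basal unstimulated conditions; test concentration not given here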
# [5] = basal RPMI8226 viability, no added stimulus, profiling panel, cell-based, calcein-AM fluorescence, 48 h, PK04 Diversity Set (AID 1166); conditions: RPMI8226 myeloma viability, higher = more signal;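 also: cells grown under basal conditions without added stimulus; test concentration not given here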
# [6] = basal HepG2 mitochondrial membrane potential changes, profiling panel, cell-based, JC-1 fluorescence, 24 h, 100 nL compound (AID 1167); conditions: higher = more signal; also: test concentration not given here
# [7] = basal 3T3-L1 adipocyte mitochondrial potential changes, profiling panel, cell-based, JC-1 fluorescence, 3T3-L1 adipocytes, 24 h, 100 nL compound (AID 1168); conditions: JC-1 mitochondrial fluorescence, higher = more signal, called active from +8 up or from −8 down; also: test concentration not given here
# [8] = basal RPMI8226 mitochondrial membrane potential changes, profiling panel, cell-based, JC-1 fluorescence, 24 h, 100 nL compound (AID 1169); conditions: RPMI8226 myeloma, JC-1 mitochondrial potential fluorescence, higher = more signal; also: test concentration not given here
# [9] = basal MM1S mitochondrial membrane potential changes, profiling panel, cell-based, JC-1 fluorescence, 24 h, 100 nL compound (AID 1170); conditions: higher = more signal; also: test concentration not given here
# [10] = A549 lung cancer cell viability effects, profiling panel, resazurin fluorescence, 24 h, PK04 Diversity Set (AID 1171); conditions: higher = more signal, called active from +8 up or from −8 down; also: test concentration not given here
# [11] = HepG2 liver cancer cell viability effects, profiling panel, resazurin fluorescence, 24 h, PK04 Diversity Set (AID 1172); conditions: higher = more signal; also: test concentration not given here
# [12] = basal S. cerevisiae growth modulation, no modifier, primary screen, OD600, strain BY4716, 24 h, basal condition (AID 1173); conditions: OD600, 24 h, higher = more signal, called active from +8 up or from −8 down
# [13] = MM1S myeloma cell viability, profiling panel, resazurin fluorescence, basal, 24 h, PK04 Diversity Set (AID 1174); conditions: higher = more signal, called active from +8 up or from −8 down;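 also: MM1S multiple myeloma cell line; test concentration not given here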
# [14] = target: Dihydroorotate dehydrogenase (quinone), mitochondrial (Plasmodium falciparum (isolate 3D7)) (UniProt Q08210); assay: PfDHODH enzyme inhibitors, primary screen, biochemical, C-terminal His tag, absorbance 600 nm (AID 1175); conditions: DCIP absorbance 600 nm, higher = more signal, called active from +8 up or from −8 down;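 also: recombinant parasite enzyme with a five histidine tag at its C terminus; test concentration not given here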
# Dihydroorotate dehydrogenase (quinone), mitochondrial (Plasmodium falciparum (isolate 3D7)), sequence (Q08210 whole entry, looked up): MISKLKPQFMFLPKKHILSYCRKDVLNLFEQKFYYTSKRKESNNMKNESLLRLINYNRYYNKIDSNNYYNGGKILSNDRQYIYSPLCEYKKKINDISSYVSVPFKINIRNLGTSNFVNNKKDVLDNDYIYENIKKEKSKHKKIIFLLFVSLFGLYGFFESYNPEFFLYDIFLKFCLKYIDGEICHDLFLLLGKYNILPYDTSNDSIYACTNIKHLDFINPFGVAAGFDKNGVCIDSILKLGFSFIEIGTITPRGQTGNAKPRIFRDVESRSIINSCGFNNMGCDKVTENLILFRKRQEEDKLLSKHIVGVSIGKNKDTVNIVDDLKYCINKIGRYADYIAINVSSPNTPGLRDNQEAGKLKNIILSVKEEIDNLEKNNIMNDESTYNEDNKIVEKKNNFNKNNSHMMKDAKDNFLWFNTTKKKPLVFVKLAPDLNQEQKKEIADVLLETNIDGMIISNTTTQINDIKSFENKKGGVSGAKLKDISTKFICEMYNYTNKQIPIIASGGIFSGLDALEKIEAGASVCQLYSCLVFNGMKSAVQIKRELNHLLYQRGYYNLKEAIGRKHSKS
# [15] = P. aeruginosa biofilm formation inhibitors, primary screen, strain PAO1, LB-PBS medium, absorbance 600 nm (AID 1176); also: test concentration not given here; conditions: P. aeruginosa PAO1 growth/biofilm, A600, 12 h; higher = more signal
# [16] = S. cerevisiae RM11-1a growth modifiers, primary screen, strain RM11-1a, OD600, basal, 24 h (AID 1177); conditions: OD600, 24 h, higher = more signal, called active from +8 up or from −8 down;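 also: cultures grown under basal conditions with no added stressor; test concentration not given here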
# [17] = E. coli acrAB mutant growth effects, primary screen, E. coli filamentation inducers, strain DRC39, OD650, 24 h (AID 1178); conditions: higher = more signal, called active from +8 up or from −8 down;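 also: growth measured as culture turbidity by optical density at 650 nm; test concentration not given here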
# [18] = E. coli acrAB mutant growth effects, primary screen, E. coli filamentation inducers, strain DRC39, OD650, 48 h (AID 1179);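 also: screen aims at cell division blockers that make cells filament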; conditions: E. coli DRC39 delta-acrAB growth, higher = more signal, called active from +8 up or from −8 down
# [19] = RPMI8226 myeloma cell viability, profiling panel, resazurin fluorescence, basal, 24 h, PK04 Diversity Set (AID 1180); conditions: higher = more signal;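 also: RPMI8826 multiple myeloma cell line at 5000 cells per well; test concentration not given here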
# [20] = target: E3 ubiquitin-protein ligase XIAP (Homo sapiens) (UniProt P98170); assay: XIAP binders, primary screen, biophysical, small-molecule microarray, fluorescence 635 nm (AID 1181); conditions: small-molecule microarray binding, higher = more signal;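 also: score merges 667 nm emission and signal to noise over triplicate slides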
# E3 ubiquitin-protein ligase XIAP (Homo sapiens), sequence (P98170 whole entry, looked up): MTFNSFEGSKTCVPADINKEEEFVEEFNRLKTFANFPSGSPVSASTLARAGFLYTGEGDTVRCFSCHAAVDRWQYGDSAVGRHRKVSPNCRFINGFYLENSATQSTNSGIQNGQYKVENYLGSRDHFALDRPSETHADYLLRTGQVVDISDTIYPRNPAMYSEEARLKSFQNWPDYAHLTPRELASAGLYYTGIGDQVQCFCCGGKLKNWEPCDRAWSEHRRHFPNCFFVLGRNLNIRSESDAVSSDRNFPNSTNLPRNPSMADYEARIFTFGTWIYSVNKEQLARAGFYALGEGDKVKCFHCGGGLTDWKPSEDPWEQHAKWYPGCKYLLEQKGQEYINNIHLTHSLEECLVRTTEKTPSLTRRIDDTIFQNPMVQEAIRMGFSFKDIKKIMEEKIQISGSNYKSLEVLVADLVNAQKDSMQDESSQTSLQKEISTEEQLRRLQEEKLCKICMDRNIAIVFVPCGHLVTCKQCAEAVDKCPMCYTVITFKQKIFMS
SMILES,z-score [1],z-score [2],z-score [3],z-score [4],z-score [5],z-score [6],z-score [7],z-score [8],z-score [9],z-score [10],z-score [11],z-score [12],z-score [13],composite z-score [14],z-score [15],z-score [16],z-score [17],z-score [18],z-score [19],composite z-score [20]
CCCNC(=O)OC[C@H]1O[C@H](CCON=C(C)C)C=C[C@@H]1Oc1ccc(OC)cc1,0.171,0.008,-0.0737,-0.39,0.0566,-1.57,-1.43 (inactive),0.255,0.276,0.095 (inactive),-0.131,-2.44 (inactive),-0.112 (inactive),-0.411 (inactive),0.736 (inactive),-0.0159 (inactive),0.675 (inactive),-1.4 (inactive),-0.331,-0.0859
CC(C)=NO[C@H](C)c1cn([C@H](CO)Cc2ccccc2)nn1,0.373,0.232,-0.121,-0.0735,-0.33,-0.312,-0.41 (inactive),0.155,1.11,0.268 (inactive),0.0622,-0.489 (inactive),-0.11 (inactive),-0.784 (inactive),0.204 (inactive),-0.493 (inactive),0.517 (inactive),-1.91 (inactive),0.672,-0.0538
CC(C)=NOC[C@@H](C)[C@H](OCc1ccccc1)C(C)C,0.108,0.311,-0.0481,-0.313,-0.556,-0.0858,0.0392 (inactive),-0.279,0.503,-0.557 (inactive),-0.593,0.201 (inactive),-0.572 (inactive),0.444 (inactive),-0.115 (inactive),0.536 (inactive),-0.161 (inactive),-0.339 (inactive),0.887,0.0077
CO[C@H]1COC(=O)[C@@H](Cc2ccccc2)NC(=O)[C@@H](C)COC(=O)CCC[C@@H]1C,0.704,0.0955,0.577,-0.267,-0.283,-0.212,0.00303 (inactive),-0.161,-1.23,0.6 (inactive),0.464,-0.916 (inactive),1.18 (inactive),-1.7 (inactive),-1.24 (inactive),-0.726 (inactive),0.285 (inactive),1.39 (inactive),0.759,-0.0918
C[n+]1ccc(-c2ccc(CO)cc2)cc1,-1.45,-0.84,-0.0981,-0.31,-0.196,-1.04,-0.872 (inactive),-0.634,0.236,-0.939 (inactive),-0.557,0.11 (inactive),-0.404 (inactive),-10 (active),-0.407 (inactive),-0.142 (inactive),0.207 (inactive),-0.0742 (inactive),-0.674,0.433
COCCNC(=O)OCC1CCCC2(CC(OC(=O)NCc3ccc4c(c3)OCO4)CC(CCC(=O)N[C@@H](C)C(=O)OC)O2)O1 (stereo not given in full),0.122,-0.0741,-1.29,0.463,-2.51,-0.802,-0.628 (inactive),0.934,-0.318,1.66 (inactive),0.752,-0.433 (inactive),-0.0741 (inactive),0.209 (inactive),-0.282 (inactive),0.715 (inactive),0.311 (inactive),-0.49 (inactive),0.528,-0.173
CO[C@@H]1COC(=O)[C@@H]2CCCN2C(=O)[C@@H](C)COC(=O)CC=C[C@H]1C,-1.06,-0.11,-0.321,0.0099,-0.748,-0.2,-1.49 (inactive),-0.0504,-0.684,0.948 (inactive),1.09,0.755 (inactive),0.468 (inactive),-0.385 (inactive),-0.749 (inactive),0.0994 (inactive),0.207 (inactive),-0.179 (inactive),0.189,-0.273
CC(=O)Nc1ccc([C@@H]2N[C@H](C(=O)O)CC[C@H]2C)cc1,0.858,0.122,-0.0918,0.402,-0.371,1.14,0.456 (inactive),-0.355,-0.0501,-0.542 (inactive),0.219,-0.236 (inactive),-0.106 (inactive),0.0947 (inactive),0.557 (inactive),0.237 (inactive),0.909 (inactive),0.781 (inactive),-0.625,-0.0445
CCOC(=O)[C@H](CC(C)C)NC(=O)CCC1CC(OC(=O)NCCc2ccc(F)cc2)CC2(CCCC(COC(=O)NCCC(C)C)O2)O1 (stereo not given in full),-0.646,0.174,0.0995,0.773,-0.479,-0.488,0.152 (inactive),0.248,-0.00687,0.0692 (inactive),-0.566,1.2 (inactive),0.214 (inactive),0.322 (inactive),0.532 (inactive),0.821 (inactive),0.334 (inactive),-0.139 (inactive),0.398,0.0938
CC(C)CON=C1C[C@@H](O)[C@@H](O)[C@@H]2[C@@H]3C(=O)N(C4CCCCC4)C(=O)[C@@H]3CC[C@@H]12,-0.162,0.617,-0.323,-0.34,-0.271,-1.21,-0.49 (inactive),-0.0174,0.268,-0.048 (inactive),-0.577,-4.72 (inactive),0.119 (inactive),-0.508 (inactive),-0.294 (inactive),0.523 (inactive),-0.3 (inactive),-1.17 (inactive),-0.0596,0.0159
CC1O[C@H]2C3=C(C(=O)[C@@H]4O[C@@H]4[C@H]3O)[C@@H]1C1[C@@H](C)OC=C3[C@H](O)C4O[C@@H]4C(=NOCc4ccccc4)[C@]312 (stereo not given in full),-0.434,0.145,-1.65,-3.58,-3.71,-2.66,0.435 (inactive),-0.856,-2.28,-0.989 (inactive),-1.04,-0.456 (inactive),-4.85 (inactive),0.0953 (inactive),-0.364 (inactive),0.543 (inactive),0.158 (inactive),-0.123 (inactive),-2.84,0.215
COC(=O)C=CCCc1coc(C=CCNC(=O)OC)n1,-0.538,0.868,-0.586,0.585,-2.19,0.0672,-0.944 (inactive),0.073,0.681,-1.18 (inactive),-0.658,-1.07 (inactive),0.0455 (inactive),0.979 (inactive),-0.27 (inactive),0.237 (inactive),-1 (inactive),-0.542 (inactive),-0.102,0.249
CCOC(=O)NN=C1C[C@@H](O)[C@@H](O)[C@@H]2[C@@H]3C(=O)N([C@@H](C)c4ccccc4)C(=O)[C@@H]3CC[C@@H]12,0.0669,-1.33,-0.624,0.372,-0.112,-0.369,-0.878 (inactive),-0.92,-0.834,0.4 (inactive),0.13,-0.608 (inactive),-0.371 (inactive),-0.0776 (inactive),-0.72 (inactive),-0.645 (inactive),-0.654 (inactive),-0.23 (inactive),-0.436,-0.202
CCOC(=O)[C@H](CC(C)C)NC(=O)CCC1CC(OC(=O)NCc2cccc3ccccc23)CC2(CCCC(COC(=O)NCc3ccncc3)O2)O1 (stereo not given in full),0.357,-0.0315,-0.215,-3.43,-1.8,0.991,0.666 (inactive),-0.12,-1.14,0.645 (inactive),-0.232,-0.101 (inactive),0.192 (inactive),0.0964 (inactive),0.368 (inactive),0.559 (inactive),1.1 (inactive),0.399 (inactive),-0.404,-0.105
CO[C@H]1COC(=O)[C@@H]2CCCN2C(=O)CC=C[C@@H](C)[C@H](OC)COC(=O)[C@@H](OCc2ccccc2)C=C[C@@H]1C,-0.622,0.852,0.305,0.41,-0.697,0.887,0.377 (inactive),0.0666,-0.305,0.0375 (inactive),-0.416,-1.72 (inactive),1.58 (inactive),-2.88 (inactive),-1.01 (inactive),-0.965 (inactive),0.421 (inactive),0.29 (inactive),0.552,-0.284
COC(=O)CC=C[C@@H](C)[C@@H](C=NO[C@@H](C)c1cn([C@H](CO)Cc2ccccc2)nn1)NS(=O)(=O)c1ccc(C)cc1,0.788,0.521,1.35,0.56,0.593,-1.24,0.153 (inactive),-0.249,-0.648,-0.685 (inactive),-1.21,-0.913 (inactive),-0.412 (inactive),-1.16 (inactive),-1.54 (inactive),-2.06 (inactive),0.196 (inactive),0.364 (inactive),-0.808,-0.349
CC(C)[C@@H](OCc1ccccc1)[C@H](C)C=NOC[C@@H](O)COCc1ccco1,-0.695,0.0863,-0.893,-1.05,-1.09,-1.83,-1.25 (inactive),-0.298,-0.368,-0.185 (inactive),-0.314,-11.9 (active),-0.911 (inactive),-0.585 (inactive),0.429 (inactive),-1.12 (inactive),0.7 (inactive),0.43 (inactive),-0.885,-0.0172
COC(=O)[C@H](C)NC(=O)CCC1CC(OC(=O)NCc2ccc3c(c2)OCO3)CC2(CCCC(COC(=O)NCC3CCCCC3)O2)O1 (stereo not given in full),-0.374,-0.335,-0.653,-3.22,-0.103,-0.283,-0.183 (inactive),0.34,-0.0549,0.619 (inactive),0.635,0.415 (inactive),0.138 (inactive),0.981 (inactive),-0.388 (inactive),1.13 (inactive),0.49 (inactive),0.139 (inactive),-0.119,0.104

# Source: PubChem BioAssay
